Screening results deposited in PubChem by Center for Chemical Genomics, University of Michigan.
Dicer inh: blocks human Dicer maturation of pre-miR-21; Q9UPY3; cat-ELCCA pre-miR-21 Dicer processing, chemiluminescence; hits give high values; z-score at 25 µM; hit rate 6% among 47,000; in the data active = z-score above about 3, passing the limit was not always enough;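 also: plate controls were vehicle for no effect and no enzyme for full effect; higher signal means more uncleaved substrate so more Dicer inhibition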
Starred values were filed as active, the others as inactive. The full list was thinned out, with hits kept by preference.

`CCOC(=O)c1c(C)noc1-c1csc(Nc2c(C)cc(C)cc2C)n1` gave Dicer inh 0.39.
`O=C(c1cc2ccccc2c(=O)o1)N1CCN(c2ccccc2)CC1` gave Dicer inh 1.6.
CCSCCOC(=O)C1=C(C)NC2=C(C(=O)CCC2)C1c1ccccc1Cl (stereo unspecified) was read as Dicer inh -1.94.
For COc1ccc(OC2C(=O)N(Cc3ccc4c(c3)OCO4)C2c2ccc3c(c2)OCO3)cc1 (stereo unspecified) the results were Dicer inh 1.57.
COc1ccc(OCc2nc(N)nc(SC)n2)cc1 was read as Dicer inh -1.44.
For Cc1c2occ(-c3ccc4c(c3)OCO4)c2cc2c1oc(=O)c1ccccc12 the results were Dicer inh 0.19.
Screening C=CCN1C(=O)C2(/C(=C(/O)c3ccc(F)cc3)C(=O)C(=O)N2CCN(C)C)c2ccccc21 (stereo unspecified) returned Dicer inh 3.94*.
`COc1ccc(NC(=O)Nc2nc(-c3ccc(C)c(Cl)c3)c(C)s2)cc1OC1CCCC1` gave Dicer inh 0.44.
`COc1ccc(/C=C/c2nn3c(Cc4ccccc4)nnc3s2)cc1` gave Dicer inh 0.34.
`Cn1c([N+](=O)[O-])cnc1C=Nc1ccc(Oc2ccc(F)cc2)nc1` gave Dicer inh -0.01.
For COc1ccc(-c2nc3n(n2)C(=O)CC(c2ccc(Cl)cc2)S3)cc1 (stereo unspecified) the results were Dicer inh 4.47*.
Screening CC(C#N)(Cc1ccccc1)Nc1ccc(Cl)cc1 (stereo unspecified) returned Dicer inh 2.51.
Screening CC(C)c1ccc(CNc2nc3ccccc3n2CCN2CCOCC2)cc1 returned Dicer inh 4.8*.
For COc1ccc(C2CC(=O)C3=C(C2)NC(C)=C(C(=O)OC2CCCC2)C3c2ccc(OC)cc2)cc1 (stereo unspecified) the results were Dicer inh -0.2.
CCOC(=O)c1sc(-c2ccccc2)nc1CSc1nnc(SCC2CC2)s1 was read as Dicer inh 0.15.
Screening O=C(CSc1nc2ccccc2nc1N1CCOCC1)N1CCOCC1 returned Dicer inh 4.94*.
For O=C(O)CCSc1nnc2sc3ccccc3n12 the results were Dicer inh 0.75.
Cc1ccc2c(c1)-c1cc(C)nn1C(c1ccc(O)cc1O)N2 (stereo unspecified) was read as Dicer inh 3.71*.
Screening CC(=O)N1CCC(C(=O)Nc2ccc3nc(C)ccc3c2)CC1 returned Dicer inh -0.43.
For CCN(/C=C/c1nnnn1-c1ccc(C)cc1)CC the results were Dicer inh -0.29.
`N[C@@H](Cc1ccccc1)c1nnc(SCc2ccc(Cl)cc2)o1` gave Dicer inh -2.33.
Screening NS(=O)(=O)c1ccc(Sc2ccc(Cl)cc2)c([N+](=O)[O-])c1 returned Dicer inh -0.24.
`O=S(=O)(c1ccccc1)N(Cc1ccc(Cl)cc1)c1ncc(C(F)(F)F)cc1Cl` gave Dicer inh -0.6.
C=CCN1C(=O)C2(/C(=C(/O)c3ccc(C)cc3)C(=O)C(=O)N2CCCOC)c2ccccc21 (stereo unspecified) was read as Dicer inh 0.49.
`COc1ccccc1OCCSc1nnc2[nH]c(=O)cc(N)n12` gave Dicer inh 1.95.
Screening CN1C(=O)c2cccc3cc([N+](=O)[O-])cc(c23)C1=O returned Dicer inh 0.58.
Screening Cn1nccc1NC(=O)CC1(CC(=O)O)CCCCC1 returned Dicer inh 0.01.
For COC(=O)CSc1nccc(-c2ccc3c(c2)CCC(C)(C)O3)n1 the results were Dicer inh 0.48.
Cc1cc2n(n1)C(c1ccc(N3CCCC3)cc1)Nc1c(C)cccc1-2 (stereo unspecified) was read as Dicer inh 8.81.
For COc1ccc(C2CC(=O)C3=C(C2)Nc2ccccc2NC3c2ccc(OC)c(O)c2)cc1 (stereo unspecified) the results were Dicer inh 1.04.
For Cc1ccc(-c2csc(Nc3ccc(S(N)(=O)=O)cc3)n2)cc1 the results were Dicer inh 7.1*.
`C[C@@H]1CC2OC(=O)[C@@]3(C)CCC[C@@](C)(C23)[C@@]1(O)CCc1ccoc1` (stereo partly specified) gave Dicer inh 0.85.
COc1ccc(O)c(C2=NN3C(C2)c2cc(Br)ccc2OC3c2cccnc2)c1 (stereo unspecified) was read as Dicer inh 3.11.
Screening CCN1C(=O)C2(/C(=C(/O)c3ccc(F)cc3)C(=O)C(=O)N2CCN2CCOCC2)c2ccccc21 (stereo unspecified) returned Dicer inh 5.7*.
Screening Cc1c(CCN2CCOCC2)c(N2CCOCC2)n2c(nc3ccccc32)c1C#N returned Dicer inh -0.55.
For O=C(NNC(=S)NCc1ccccc1)c1ccccc1 the results were Dicer inh 0.89.
For Cc1c2n(c3ccccc13)CC/C2=N\Nc1ccc(Cl)cc1Cl the results were Dicer inh 0.93.
`NC(=O)CN1C(=O)/C(=C\c2ccc(F)cc2)N=C1c1ccccc1` gave Dicer inh 0.21.
`CCOC(=O)c1cc(-c2cccs2)nn1C(=O)c1ccccc1` gave Dicer inh -0.11.
For COc1ccc(/C=N/OC(=O)c2sc3nc(C(F)(F)F)nn3c2C)cc1 the results were Dicer inh -0.39.
Screening O=C1Nc2ccccc2C1(O)C(F)(F)F (stereo unspecified) returned Dicer inh -0.46.
`COc1ccc(/C(O)=C2/C(=O)C(=O)N(c3cccc(C(=O)O)c3)C2c2ccccc2)cc1` (stereo unspecified) gave Dicer inh -3.11.
Screening CN(C)S(=O)(=O)c1ccc(C(=O)Nc2nnc(-c3ccc(Br)cc3)s2)cc1 returned Dicer inh 3.16*.
Cc1cccnc1Nc1nc(-c2cccnc2)cs1 was read as Dicer inh 1.21.
COC(=O)CN(c1nc(C)cc(OC)n1)S(=O)(=O)c1ccccc1 was read as Dicer inh 0.86.
`COc1cccc2c1OC1(N3CCOCC3)CCCCC1C2C[N+](=O)[O-]` (stereo unspecified) gave Dicer inh 3.59*.
For Cc1ccc(C)n1-c1sc2c(c1C(=O)NNC(=O)c1ccc(Cl)cc1)CCCC2 the results were Dicer inh -0.47.
For Cn1c(=O)n(CC(=O)O)c(=O)c2c1nc1n2CCN1c1ccccc1 the results were Dicer inh -0.92.
O=C(Nc1sc2c(c1C(=O)Nc1ccccc1)CCCCC2)c1ccco1 was read as Dicer inh 2.82.
`Nc1c(C(=O)N/N=C/c2ccc3c(c2)OCO3)sc2nnc(-c3ccccc3)c(-c3ccccc3)c12` gave Dicer inh 0.44.
Screening O=S(=O)(Nc1ncccn1)c1ccc(N=Cc2ccccc2O)cc1 returned Dicer inh 2.01.
Screening O=C(CO/N=C/c1c(Cl)cccc1Cl)NNC(=O)c1cccc(Cl)c1 returned Dicer inh 2.41.
`Cc1ccc(F)cc1S(=O)(=O)Nc1ccc2c(c1)OCC1CCCN21` (stereo unspecified) gave Dicer inh 6.51*.
Screening COc1ccc(/C=C/c2sc(C)c(C)[n+]2C)cc1 returned Dicer inh -4.76.
Screening COc1ccc2c(c1)c(C(=O)CN(C)C)c(C)n2C returned Dicer inh 4.71*.
`Cc1ccc(/C(O)=C2\C(=O)C(=O)N(CCCN(C)C)C2c2ccc(C)cc2)cc1` (stereo unspecified) gave Dicer inh 2.94.
Cc1ccc2occ(C3Nc4ccccc4NC4=C3C(=O)CC(c3ccccc3)C4)c(=O)c2c1 (stereo unspecified) was read as Dicer inh 1.13.
CC1CN(c2ncnc3sc4c(c23)CCCC4)CC(C)O1 (stereo unspecified) was read as Dicer inh 0.64.
